# Source: PubChem
# In the library only some 6.5% were active in any assay of this set; here they are far more common.
# HT1080NT lethal = kills 2HG-producing HT-1080-NT fibrosarcoma cells | 360,000 compounds, 1.6% hits | AID 686970 | Potency, µM (titrated, usually from 46.1 µM), inactives show top-dose activity, negative = less viability, hits mostly cytotoxic | HT-1080-NT fibrosarcoma viability, CellTiter-Glo ATP luminescence, 48 h;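 further: NT is the 2HG producing partner of a matched IDH1 knockdown line; potency means the concentration at half of the fitted maximal effect; 0% = DMSO-treated cells and -100% = media-only wells without cells; nearly all actives have a fitted effect of over 55% in size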
#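 HT-1080-NT; 750 cells/well; 5% FBS RPMI; 48 h compound, 37 degrees C; CellTiter-Glo luminescence; curve fitting and curve-class assignment.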
# HepG2 viability = counter-screen for TGF-b inhibitors: cytotoxicity in HepG2 cells | Potency, µM (titrated, usually from 46.1 µM), for inactives: at the highest dose activity change, negative = cytotoxicity, usual class: cytotoxic | HepG2 CAGA-GFP viability, ATP luminescence, 18 h | 410,000 compounds, 0.76% hits; further: potency means the concentration at half of the fitted maximal effect
#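 HepG2 CAGA-GFP cells (1000/well, DMEM with 1% FBS) received compound, then TGF-beta at 500 pg/mL final, and were incubated 18 hours at 37 degrees C. Viability was read by CellTiter-Glo luminescence. Media-only wells were set as complete cell-killing and DMSO as no toxicity.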
# TGFb inhibitor = TGF-b pathway inhibition; 410,000 compounds, 1.2% hits; Potency, µM (doses to about 46.1 µM), for inactives: at the highest dose activity, negative = inhibition, usual class: inhibitors; HepG2 CAGA-GFP TGF-b/SMAD3 reporter, GFP fluorescence, 18 h; TGF-beta stimulated, 500 pg/mL final; further: potency means the concentration at half of the fitted maximal effect; on the % scale 0 is the no-effect control and ±100 the full control effect; nearly all actives have a fitted effect of over 65% in size
#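 HEPG2 CAGA-GFP cells (1000/well, DMEM with 1% FBS) were pre-incubated 2 h at 37 degrees C, given compound by pin tool, then stimulated with TGF-beta at 500 pg/mL final for 18 h before per-cell GFP fluorescence imaging.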
# HT1080 IDH1KD tx = HT-1080 IDH1 knockdown cell toxicity (counter line); AID 686971; Potency, µM (titrated, usually from 46.1 µM), inactives show at the highest dose activity, negative = toxicity, usual class: cytotoxic; 360,000 compounds, 2% hits; HT-1080 IDH1 knockdown viability, ATP luminescence, 48 h;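 further: potency means the concentration at half of the fitted maximal effect; 0% = DMSO wells and -100% = cell-free medium wells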
#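 Viability of IDH1-knockdown HT-1080 fibrosarcoma cells was assessed by CellTiter-Glo after 48 h at 37 °C with titrated compound; concentration-effect curves were classified by fit quality and response size.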
# IL1B secr inh = inflammasome signaling inhibition, IL-1 beta readout | 360,000 compounds, 4.7% hits | activity change, % at 57.5 µM | THP-1 LPS/ATP IL-1B secretion, AlphaLISA, 16 h; stronger effect = lower value; in the data active means activity change below about -50%; inconclusive means mostly about -30% to -49%; further: on the % scale 0 is the no-effect control and ±100 the full control effect
#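 THP-1 cells pretreated 1 hr with compounds (up to 57.5 uM final), then stimulated with LPS (250 ng/mL final) plus ATP (1.25 mM final); secreted IL-1B measured by AlphaLISA after 16 hr, decreased signal indicating inhibition.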
# Giardia killer = kills Giardia lamblia. Giardia lamblia trophozoite viability. activity change, % at 7.66 µM, hits read low. 340,000 compounds, 0.15% hits; in the data active means activity change below about -80%; inconclusive means between about -30% and that limit;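 further: parasites exposed to compound for two days anaerobically before the ATP read; on the % scale 0 is the no-effect control and ±100 the full control effect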
#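 Each well holds 100 Giardia trophozoites and compound. After two days (48 hrs) at 37 deg C in anaerobic conditions, ATP is quantified by luminescence.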
# * hit, by the source's call; u = inconclusive; x = no result given. Unless noted, the call rests on the fitted dose curve; in most records, active means well fitted curve in the direction sought with a large enough effect; inconclusive means small, poorly fitted or top-dose-only effect, or another doubt; inactive means no such curve, though single readings can be large; an effect the other way counts as inactive or inconclusive.
SMILES,HT1080NT lethal,HepG2 viability,TGFb inhibitor,HT1080 IDH1KD tx,IL1B secr inh,Giardia killer
CCOC(=O)c1c(-n2c(C)cc(/C=C3\C(=O)NC(=O)N(C)C3=O)c2C)sc2c1CCCC2,14%,-14%,-10%,3%,-73*,-9
CCc1ccc(C2=NN(CCC(=O)N3CCC4(CC3)OCCO4)C(=O)CC2)cc1,-8%,-16%,-13%,-4%,-2,3
CC(=O)OC1CC[C@@]2(C)C(=CC(=O)C3C4CCC(OC(C)=O)[C@@]4(C)CCC32)C1 (some centres undefined),17%,2%,u,10%,6,13
Cc1ccc(C(=O)N[C@@H](C)CN2C3=NC[C@@H](Cc4ccccc4)N3C[C@H]2Cc2ccc(O)cc2)cc1Br,u,-103%,u,u,-20,7
C=C1C(=O)OC2CC(C)C3C=CC(=O)C3(C)C(O)C12 (centres undefined),1.8µM*,-118%,3.2µM*,0.82µM*,-101*,16
COC(=O)C1=C(c2ccc(F)cc2OCc2ccccc2)C[C@@H]2CC[C@H]1N2C(=O)NCc1ccc(F)cc1,-18%,-7%,-30%,-10%,-19,-12
COc1ccccc1CCNC1CCC(C(C)(C)C)CC1 (centres undefined),u,-46%,-3%,u,-65*,-7
N#CC(C#N)=Cc1ccc(C=C(C#N)C#N)cc1,u,25µM*,u,23µM*,-83*,3
COc1ccc(CCNCc2cc(OC)cc(OC)c2)cc1,-10%,-6%,-1%,-8%,-51*,x
COc1ccc2[nH]c(C)c(CCNCc3cn(C)c4ccccc34)c2c1,u,-84%,u,u,-86*,12
c1ccc(CNc2c3c(nc4ccccc24)CCC3)cc1,u,-29%,u,u,-93*,53
Cc1cccc(NP(=O)(Oc2ccccc2)Oc2ccccc2)c1C,u,-2%,-22%,-18%,-89*,1
COc1cc([C@@H]2c3cc4c(cc3[C@@H](O)C3COC(=O)C32)OCO4)cc(OC)c1O (some centres undefined),x,10%,-17%,x,x,14
CN(C)/C=C/C(=O)C(Cl)(Cl)Cl,21%,-6%,1%,15%,-6,21
CCCN1CCc2cccc3c2[C@H]1Cc1ccc(O)c(O)c1-3,3.3µM*,-26%,u,23µM*,-3,-7
O=C(O)c1cccs1,x,16%,5%,x,x,x
Cc1cc(OC(C)C(=O)NCc2ccncc2)c2c3c(c(=O)oc2c1)CCCC3 (centres undefined),0%,16%,4%,-1%,0,-6
c1ccc(CCN2CCCCC2)nc1,-1%,6%,-5%,-2%,23,-17
CCOc1ccc(CNC(=O)CCn2c(=O)oc3ccccc32)cc1,-1%,0%,25%,5%,23,4
COc1ccc(C(=O)NCCn2cc(SCc3ccc(C(F)(F)F)cc3)c3ccccc32)cc1OC,x,-16%,7.1µM*,x,x,x
CN1CCC(O)(c2cccs2)C(C(=O)c2cccs2)C1 (centres undefined),23µM*,-30%,u,u,-94*,-28
c1ccc2c(CCNC3CCCCC3)c[nH]c2c1,2%,-11%,0%,-20%,-26,1
C[N+]1=C(/C=C/Nc2ccccc2)C(C)(C)c2ccccc21,-11%,-15%,-6%,-16%,-81*,11
CN(C(=O)Oc1cccc2cccnc12)c1ccccc1,8%,1%,3%,4%,1,8
COc1ccc(C(=O)C2CN(C)CC2c2ccc(Cl)cc2)cc1 (centres undefined),0%,-9%,-3%,-11%,u,-16
Nc1ccc2nc3c(c(Cl)c2c1)CCCC3,u,-12%,-13%,u,37,-2
